Sampled rows, rich in hits. Any-hit rate of the full collection: about 2.4%.
D2 ag-1 = human D2 receptor agonism in beta-arrestin assay | DiscoveRx PathHunter D2 beta-arrestin, luminescence, 90 min; 100% = 57 uM dopamine signal | activation, % (no concentration beside the values) | 360,000 compounds, 0.084% hits | AID 624465; in the data active = activation above about 40%
Target sequence (P14416 whole entry, looked up): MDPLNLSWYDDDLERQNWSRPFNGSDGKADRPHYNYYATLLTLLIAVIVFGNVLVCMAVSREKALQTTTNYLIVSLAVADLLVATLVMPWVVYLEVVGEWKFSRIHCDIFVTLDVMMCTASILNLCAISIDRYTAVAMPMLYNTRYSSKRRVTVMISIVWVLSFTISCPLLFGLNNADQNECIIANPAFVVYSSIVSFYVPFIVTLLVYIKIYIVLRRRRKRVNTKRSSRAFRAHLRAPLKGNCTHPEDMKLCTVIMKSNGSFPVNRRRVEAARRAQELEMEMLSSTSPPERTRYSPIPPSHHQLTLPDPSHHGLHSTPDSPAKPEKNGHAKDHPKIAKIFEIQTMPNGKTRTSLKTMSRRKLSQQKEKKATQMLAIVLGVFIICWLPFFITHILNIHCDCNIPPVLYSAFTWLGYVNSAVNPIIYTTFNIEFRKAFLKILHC
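DiscoveRx PathHunter D2 beta-arrestin cells (2,100/well) attached overnight, then compound-stimulated 90 min at 37 C in HBSS/10 mM HEPES/0.1% Tween-20 buffer; beta-galactosidase complementation read by luminescence after 1 h at ambient temperature. Dopamine 57 uM final (EC100) as control.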
D2 PAM-1 = positive allosteric modulators of human D2 dopamine receptor | DiscoveRx D2 beta-arrestin cells, luminescence, 90 min; 100% = 57 uM dopamine signal | P14416 | potentiation, % (concentration not given with the values) | AID 624464 | 360,000 compounds, 0.23% hits; in the data active = potentiation above about 50%
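D2 cells co-treated with compound plus 50 nM dopamine (EC20) for 90 min at 37 deg C to detect potentiation. Beta-arrestin recruitment was read as enzyme-fragment luminescence after 1 h at ambient temperature. Full response was set by 57 uM dopamine.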
D2 PAM-2 = positive allosteric modulators of human D2 dopamine receptor | AID 485347 | potentiation, % at 10 µM | HEK293 T-REx D2, calcium flux, EC20 dopamine potentiation | P14416 | 340,000 compounds, 0.34% hits;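 active = potentiation over 3 SD above the plate norm, cut at about 30% in these data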; note: 0% is about no effect
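Tetracycline-induced Hek293 Trex D2 cells, force-coupled to calcium, loaded with no-wash calcium dye. Compound added with 180 s kinetic read for agonism, then EC20 dopamine and a further 180 s read for potentiation.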
D2 ag-2 = D2 dopamine receptor (human) agonism | P14416 | HEK293 T-REx D2 cells, calcium flux agonist mode | activation, % at 2 µM | 340,000 compounds, 0.53% hits | AID 485358;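 active = activation over 3 SD above normal in the single-dose calcium agonist read, cut at about 30% in these data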; note: 0% is about no effect
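HEK293 Trex D2 cells, tetracycline-induced, o/n 30 C 5% CO2; no-wash Ca dye, RT 30–90 min; 10-cycle baseline, 23 nl cpd added, kinetic Ca read 180 s; agonist hits = positive Ca response.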
D2 antagonist = antagonizes the human D2 dopamine receptor | P14416 | HEK293 TREx D2 cells, calcium flux, dopamine EC80 | inhibition, % at 10 µM | 340,000 compounds, 2% hits | AID 485344; in the data active = inhibition above about 30%; inactive = below that, where a call was filed; note: 0% is about no effect
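In this primary screen, negative modulation is detected by tracking calcium flux after an EC80 dopamine challenge in inducible HEK293 T-REx D2 cells preexposed to test compound for 180 s.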
An asterisk follows results filed as active; ! = not confirmed by another sample.

Results for COc1ccccc1N1CCN(S(=O)(=O)CCNC(=O)COc2ccccc2)CC1 ?
D2 ag-1: 0; D2 PAM-1: -17

How did COc1cc(O)ccc1C(=O)CCc1ccc(O)cc1 do in these assays?
D2 ag-1: -1; D2 PAM-1: 1; D2 PAM-2: 3; D2 ag-2: -1; D2 antagonist: -3

How did Cc1noc(C)c1S(=O)(=O)NCCN1CCN(c2ccccc2)CC1 do in these assays?
D2 ag-1: 10; D2 PAM-1: -23; D2 PAM-2: -17; D2 ag-2: 31*; D2 antagonist: 33*

Results for Cc1ccccc1C(=O)NC1CCN(C(=O)NC2CCCCC2)CC1 ?
D2 ag-1: 9; D2 PAM-1: -2; D2 PAM-2: 0; D2 ag-2: -1; D2 antagonist: -7

How did Cc1cc2c(cc1S(=O)(=O)N(CCN(C)C)Cc1ccccc1)OCC(=O)N2 do in these assays?
D2 PAM-2: -6; D2 ag-2: 0

Results for C/C(Cn1nnc([N+](=O)[O-])n1)=N\NC(=O)c1ccccc1O ?
D2 ag-1: inconclusive; D2 PAM-1: 5; D2 PAM-2: -4; D2 ag-2: 0; D2 antagonist: -1

What do the screens show for `O=C(CN1CCN(c2ccccc2)CC1)N1CCc2[nH]c3ccccc3c2C1`?
D2 ag-1: 2; D2 PAM-1: -26; D2 PAM-2: -18; D2 ag-2: 36*; D2 antagonist: 11

How did COc1ccc(CCNC(=O)Cn2nc(C)n3c(cc4occc43)c2=O)cc1OC do in these assays?
D2 PAM-2: 1

How did CCCOc1c(Cl)cc(C(=O)N(Cc2cccc(OC)c2)C2CCS(=O)(=O)C2)cc1Cl (configuration not stated) do in these assays?
D2 PAM-2: 2; D2 ag-2: 0

Results for COc1ccccc1NC(=O)NCc1ccc2c(c1)OCO2 ?
D2 PAM-2: -11; D2 ag-2: 0; D2 antagonist: 33*

What do the screens show for `Cc1cccc(N2C(=O)N(CC(=O)C(C)(C)C)c3ccccc3S2(=O)=O)c1C`?
D2 PAM-2: -4; D2 ag-2: 0

What do the screens show for `Cc1nc2nc(SCC(=O)Nc3cccc(Cl)c3)nn2c(C)c1Cc1ccccc1`?
D2 PAM-2: -5; D2 ag-2: 0

Results for COc1ccc(CCNC(=O)CSc2nc3[nH]ncc3c(=O)n2-c2ccccc2OC)cc1OC ?
D2 ag-1: -1; D2 PAM-1: 7; D2 PAM-2: 9; D2 ag-2: 3; D2 antagonist: 37*

How did O=C(CCNS(=O)(=O)c1ccccc1C(F)(F)F)N1CCN(C(c2ccccc2)c2ccccc2)CC1 do in these assays?
D2 ag-1: 0; D2 PAM-1: -12; D2 PAM-2: 0; D2 ag-2: 0; D2 antagonist: -15

Results for CCN1CCN(Cc2c(O)ccc3oc(C)c(C(=O)Nc4cccc(C(F)(F)F)c4)c23)CC1 ?
D2 PAM-2: 5; D2 ag-2: 5

What do the screens show for `COc1ccc(Oc2c(C)oc3cc(OC(=O)N4CCOCC4)ccc3c2=O)cc1`?
D2 ag-1: 0; D2 PAM-1: -6; D2 PAM-2: 42*; D2 ag-2: 0; D2 antagonist: 4

How did COc1ccc(C2=NN(C(=O)CSc3nc(=O)n4cccc(C)c4n3)C(c3ccc(C)cc3)C2)cc1 (configuration not stated) do in these assays?
D2 ag-1: -3; D2 PAM-1: -22; D2 PAM-2: 0; D2 ag-2: 1; D2 antagonist: 34*

How did S=C(Nc1ccc(Cl)cc1Cl)N1CCN(c2ccccn2)CC1 do in these assays?
D2 ag-1: 2; D2 PAM-1: -1; D2 PAM-2: 1; D2 ag-2: 8; D2 antagonist: 18

What do the screens show for `CC[C@@]1(C(=O)OC)N[C@H](CN(C)C(=O)c2ccc(C(C)(C)C)cc2)[C@@H]2C(=O)N(Cc3ccccc3)C(=O)[C@@H]21`?
D2 ag-1: 2; D2 PAM-1: 2

What do the screens show for `Cc1oc(-c2cccc(F)c2)nc1CN1CCCCC1CCn1cccn1` (configuration not stated)?
D2 ag-1: -3; D2 PAM-1: -7; D2 PAM-2: -21; D2 ag-2: 1; D2 antagonist: 45*

How did CC(=O)N1CCCc2cc(S(=O)(=O)N(C)CC(=O)Nc3cccc(Cl)c3C)ccc21 do in these assays?
D2 PAM-2: -11; D2 ag-2: 1

What do the screens show for `Cc1nc(N2CCOCC2)[nH]c(=O)c1CCC(C)C`?
D2 ag-1: -2; D2 PAM-1: 14; D2 PAM-2: 1; D2 ag-2: 0; D2 antagonist: 0

How did NS(=O)(=O)c1ccc(CCNC(=O)COc2ccc3c4c(c(=O)oc3c2)CCC4)cc1 do in these assays?
D2 ag-1: -1; D2 PAM-1: -14; D2 PAM-2: 40*; D2 ag-2: 0; D2 antagonist: 5

Results for COC(=O)Nc1ccc(C)cc1NC(=O)OC ?
D2 ag-1: -2; D2 PAM-1: 13; D2 PAM-2: -5; D2 ag-2: 1; D2 antagonist: -9

Results for O=C(CCCCl)N1CCc2[nH]c3ccccc3c2C1 ?
D2 ag-1: 10; D2 PAM-1: -26; D2 PAM-2: -17; D2 ag-2: 19; D2 antagonist: 32*

What do the screens show for `Cc1cc(C(=O)Nc2ccc([N+](=O)[O-])cn2)cs1`?
D2 ag-1: 9; D2 PAM-1: -3; D2 PAM-2: 12; D2 ag-2: 0; D2 antagonist: 30*

Results for NC(=O)CCC(NC(=O)c1ccc(Cl)cc1)C(=O)NCCc1ccc2c(c1)OCCO2 (configuration not stated) ?
D2 ag-1: -6; D2 PAM-1: -11; D2 PAM-2: 8; D2 ag-2: 0; D2 antagonist: 42*

What do the screens show for `CC(C)NS(=O)(=O)c1ccc(OCC(N)=O)c(Cl)c1`?
D2 ag-1: -1; D2 PAM-1: -11; D2 PAM-2: 6; D2 ag-2: 0; D2 antagonist: 34*

What do the screens show for `O=C(CCN1C(=O)c2ccccc2S1(=O)=O)N1CCN(c2ccccc2)CC1`?
D2 ag-1: 4; D2 PAM-1: -28; D2 PAM-2: -6; D2 ag-2: 0; D2 antagonist: 11

What do the screens show for `CC(C)OCCCn1c(=S)[nH]c2cc3c(cc2c1=O)OCO3`?
D2 ag-1: 1; D2 PAM-1: 16; D2 PAM-2: 2; D2 ag-2: -1; D2 antagonist: 50*

What do the screens show for `Cc1cccc(OCCCN2CCCCCC2)c1`?
D2 ag-1: 1; D2 PAM-1: -20; D2 PAM-2: -15; D2 ag-2: 0; D2 antagonist: 40*

Results for Cc1ccccc1C(=O)NC1CC2CCC(C1)N2Cc1ccccc1 (configuration not stated) ?
D2 ag-1: -5; D2 PAM-1: -1; D2 PAM-2: -24; D2 ag-2: 0; D2 antagonist: 72*

Assay outcomes deposited in PubChem BioAssay by National Center for Advancing Translational Sciences (NCATS).
